Experimental data as given in PubChem BioAssay (NCATS).
Results filed as inconclusive are left out. Unmarked numbers belong to inactive results. Active and inactive are the calls of the source. The call rests on the fitted dose curve; in most records, active means well fitted cell-killing curve with a large enough effect; inconclusive means small, poorly fitted or top-dose-only effect, or effect the other way; inactive means no such curve, though single readings can be large or run the other way. Non-standard residues stand in square brackets, D forms with d. Residues, ends and D or L forms follow the SMILES beside them. *: point of attachment. Nva = CCC[C@H](N)C(=O)O; Cbz = O=C(OCc1ccccc1)*

How the values were obtained:
[1] = Quantitative High-Throughput drug screen in 47 multiple myeloma cell lines against the NCATS MIPE library collection: FR4_PLB cell viability assay (AID 1918924; further: nearly all actives have a fitted effect of over 35% in size)
Procedure, shortened: (§1)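 Luminescent ATP measurement with CellTiter-Glo gives viability, scaled between DMSO-only wells (100%) and media-only wells (0%). Cells, 500 per well, faced library compounds for 48 hours at 37C.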

[2] = Quantitative High-Throughput drug screen in 47 multiple myeloma cell lines against the NCATS MIPE library collection: Delta47_JCRB cell viability assay (AID 1918925; further: nearly all actives have a fitted effect of over 45% in size)
Procedure, shortened: (§2)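 Approved and investigational drugs from MIPE 4.0 were added by pin tool to 500 cells per well. After 48 hours at 37C, ATP-based CellTiter-Glo luminescence indicated remaining viability.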

[3] = Quantitative High-Throughput drug screen in 47 multiple myeloma cell lines against the NCATS MIPE library collection: EJM_DSMZ cell viability assay (AID 1918926; further: nearly all actives have a fitted effect of over 30% in size)
Procedure, shortened: as §2

[4] = Quantitative High-Throughput drug screen in 47 multiple myeloma cell lines against the NCATS MIPE library collection: AMO1_DSMZ cell viability assay (AID 1918927; further: nearly all actives have a fitted effect of over 30% in size)
Procedure, shortened: as §2

[5] = Quantitative High-Throughput drug screen in 47 multiple myeloma cell lines against the NCATS MIPE library collection: ARD_JJKsccE7 cell viability assay (AID 1918929)
Procedure, shortened: as §2

[6] = Quantitative High-Throughput drug screen in 47 multiple myeloma cell lines against the NCATS MIPE library collection: Karpas620_DSMZ cell viability assay (AID 1918959); further: nearly all actives have a fitted effect of over 30% in size
Procedure, shortened: as §1

[7] = Quantitative High-Throughput drug screen in 47 multiple myeloma cell lines against the NCATS MIPE library collection: KMM1_JCRB cell viability assay (AID 1918960); further: nearly all actives have a fitted effect of over 30% in size
Procedure, shortened: (§3)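 ATP readout (CellTiter-Glo), 48 h drug incubation, 37 °C/5% CO2, 500 cells per well; normalisation to DMSO (100%) and media-only (0%) controls.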

[8] = Quantitative High-Throughput drug screen in 47 multiple myeloma cell lines against the NCATS MIPE library collection: ARP1_JJKsccF8 cell viability assay (AID 1918928; further: nearly all actives have a fitted effect of over 40% in size)
Procedure, shortened: as §3
Potency means the concentration at half of the fitted maximal effect.

SMILES: c1ccc(CNc2nc(NCc3ccccc3)c3ccccc3n2)cc1
- Potency [1]: 23500 nM (active)
- Potency [2]: 7430 nM (active)
- Potency [3]: 18700 nM (active)
- Potency [4]: 8330 nM (active)
- Potency [5]: 18700 nM (active)
- Potency [6]: 5260 nM (active)
- Potency [7]: 4690 nM (active)

SMILES: O=C(O)[C@H](CC(=O)N1C[C@@H]2CCCC[C@H]2C1)Cc1ccccc1
- Potency [1]: inactive
- Potency [2]: inactive
- Potency [3]: inactive
- Potency [8]: inactive

SMILES: CCC[C@@H](C=O)NC(=O)[C@H](CC(C)C)NC(=O)[C@H](CC(C)C)NC(=O)OCc1ccccc1 (Cbz-Leu-Leu-[Nva]-aldehyde)
- Potency [1]: 833 nM (active)
- Potency [2]: 332 nM (active)
- Potency [3]: 1480 nM (active)
- Potency [4]: 296 nM (active)
- Potency [5]: 332 nM (active)
- Potency [6]: 332 nM (active)
- Potency [7]: 235 nM (active)

SMILES: COc1ccc(C(C)=O)c(O)c1
- Potency [1]: inactive
- Potency [2]: inactive
- Potency [3]: inactive
- Potency [4]: inactive
- Potency [5]: inactive
- Potency [6]: inactive
- Potency [7]: inactive

SMILES: CCc1cnn2c(NCc3ccc[n+]([O-])c3)cc(N3CCCC[C@@H]3CCO)nc12
- Potency [1]: 18.7 nM (active)
- Potency [2]: 33.2 nM (active)
- Potency [3]: 18.7 nM (active)
- Potency [4]: 23.5 nM (active)
- Potency [5]: 23.5 nM (active)
- Potency [6]: 33.2 nM (active)
- Potency [7]: 14.8 nM (active)

SMILES: COc1cccc2c1C(=O)c1c(O)c3c(c(O)c1C2=O)C[C@@](O)(C(C)=O)C[C@H]3O[C@H]1C[C@H](N)[C@H](O)[C@H](C)O1
- Potency [1]: 132 nM (active)
- Potency [2]: 41.8 nM (active)
- Potency [3]: 105 nM (active)
- Potency [8]: 59 nM (active)
- Potency [5]: 235 nM (active)
- Potency [7]: 74.3 nM (active)

SMILES: N#CNC(=NCCCCCCOc1ccc(Cl)cc1)Nc1ccncc1
- Potency [1]: 20900 nM (active)
- Potency [2]: 18700 nM (active)
- Potency [3]: 16600 nM (active)
- Potency [4]: 18.7 nM (active)
- Potency [5]: 46.9 nM (active)
- Potency [6]: 1.9 nM (active)
- Potency [7]: 5.9 nM (active)

SMILES: CCN(C(=O)c1c(O)c2c(Cl)cccc2n(C)c1=O)c1ccccc1
- Potency [1]: inactive
- Potency [2]: inactive
- Potency [3]: inactive
- Potency [8]: inactive
- Potency [6]: 16600 nM (active)

SMILES: NC(=O)Nc1cc(-c2ccc(CN3CCOCC3)cc2)sc1C(N)=O
- Potency [1]: 18700 nM (active)
- Potency [2]: 2090 nM (active)
- Potency [3]: 20900 nM (active)
- Potency [4]: 2960 nM (active)
- Potency [5]: 935 nM (active)
- Potency [7]: 4180 nM (active)

SMILES: O=C1NC(=O)[C@@H](c2cn3c4c(cccc24)CCC3)[C@H]1c1c[nH]c2ccccc12
- Potency [1]: 74.3 nM (active)
- Potency [2]: 235 nM (active)
- Potency [3]: 20900 nM (active)
- Potency [4]: 46.9 nM (active)
- Potency [5]: 66.2 nM (active)
- Potency [6]: 74.3 nM (active)
- Potency [7]: 105 nM (active)

SMILES: O=C1c2cccc(O)c2C(=O)c2c(O)cc(CO)cc21
- Potency [1]: inactive
- Potency [2]: inactive
- Potency [3]: inactive
- Potency [4]: inactive
- Potency [5]: inactive
- Potency [7]: inactive

SMILES: CC(=O)OC[C@@H]1O[C@@H](n2ccc(=O)[nH]c2=O)[C@H](OC(C)=O)[C@H]1OC(C)=O
- Potency [1]: inactive
- Potency [2]: inactive
- Potency [3]: inactive
- Potency [4]: inactive
- Potency [5]: inactive
- Potency [6]: inactive
- Potency [7]: inactive

SMILES: CC(C)N1[N]C(=C2C=c3cc(O)ccc3=N2)c2c(N)ncnc21
- Potency [1]: 296 nM (active)
- Potency [2]: 264 nM (active)
- Potency [3]: 3720 nM (active)
- Potency [8]: 83.3 nM (active)
- Potency [6]: 5900 nM (active)
- Potency [7]: 296 nM (active)

SMILES: N#Cc1cc(NC(=O)Nc2nnc(-c3ccncc3)s2)ccc1-c1cn[nH]c1
- Potency [1]: inactive
- Potency [2]: inactive
- Potency [3]: inactive
- Potency [4]: inactive
- Potency [5]: inactive
- Potency [6]: inactive
- Potency [7]: inactive

SMILES: CC(=O)N[C@H]1[C@@H]([C@H](O)[C@H](O)CO)OC(C(=O)O)=C[C@@H]1N=C(N)N
- Potency [1]: inactive
- Potency [2]: inactive
- Potency [3]: inactive
- Potency [4]: inactive
- Potency [6]: inactive

SMILES: C#C[C@]1(O)CC[C@@H]2[C@@H]3CCc4cc(O)ccc4[C@H]3CC[C@@]21C
- Potency [1]: 16600 nM (active)
- Potency [2]: 7430 nM (active)
- Potency [3]: 6620 nM (active)
- Potency [4]: 16600 nM (active)
- Potency [5]: 18700 nM (active)

SMILES: CC(=O)C1=C(O)C=C2Oc3c(C(C)=O)c(O)c(C)c(O)c3C2(C)C1=O (stereo not given)
- Potency [1]: inactive
- Potency [2]: inactive
- Potency [3]: inactive
- Potency [8]: inactive
- Potency [7]: inactive

SMILES: C=C1C(=O)O[C@H]2[C@@H]1CCC(C)=CCC[C@@]1(C)O[C@@H]21
- Potency [1]: 4690 nM (active)
- Potency [2]: 2350 nM (active)
- Potency [3]: 5260 nM (active)
- Potency [4]: 3320 nM (active)
- Potency [5]: 2960 nM (active)

SMILES: CCOc1cc2ncc(C#N)c(Nc3ccc(OCc4ccccn4)c(Cl)c3)c2cc1NC(=O)C=CCN(C)C
- Potency [1]: 2350 nM (active)
- Potency [2]: 590 nM (active)
- Potency [3]: 372 nM (active)
- Potency [8]: 14800 nM (active)
- Potency [5]: 662 nM (active)
- Potency [7]: 935 nM (active)
